Sampled rows, rich in hits. Any-hit rate of the full collection: about 3.1%.
esBAF inh: Bmi1 luciferase reporter increase in mESCs, primary screen, esBAF inhibitor project, mouse ES cells, Bmi1 luciferase knock-in, single point; reporter increase, % at 12.5 µM; hit rate 2% among 350,000; 24 h; 100% = twice the neutral-well signal; in the data active = activation above about 40%; inconclusive = no clear call, values can overlap the other calls;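 also: 0% = median of the plate's neutral control wells and 100% = double that signal; a rise in the Bmi1 reporter signal indicates esBAF inhibition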
Rtt109 Vps75: inhibitors of C. albicans Rtt109/Vps75 HAT, primary screen, biochemical, ThioGlo CoA-SH fluorescence, plate reader | purified Rtt109/Vps75, 4 h | Histone acetyltransferase RTT109 (Candida albicans (strain SC5314 / ATCC MYA-2876)), … | hit rate 0.16% among 330,000 | AID 540336, 2011 | inhibition, % at 34.9 µM;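 active = inhibition of at least 50% in every replicate; inconclusive = best replicate reaches 50% inhibition but some replicates fall short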
Target sequence (Q5AAJ8 whole entry, looked up): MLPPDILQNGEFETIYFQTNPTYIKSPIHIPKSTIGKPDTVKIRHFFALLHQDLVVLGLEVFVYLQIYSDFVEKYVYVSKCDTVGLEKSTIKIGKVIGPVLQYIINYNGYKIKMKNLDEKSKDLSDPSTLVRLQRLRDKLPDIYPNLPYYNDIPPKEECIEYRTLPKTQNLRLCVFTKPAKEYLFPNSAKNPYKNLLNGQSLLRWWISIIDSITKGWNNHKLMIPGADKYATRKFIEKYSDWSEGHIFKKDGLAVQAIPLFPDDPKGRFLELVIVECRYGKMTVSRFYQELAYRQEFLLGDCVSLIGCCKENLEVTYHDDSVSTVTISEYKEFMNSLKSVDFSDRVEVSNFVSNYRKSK
Statin myotox sup: suppressors of statin myotoxicity in C2C12 myotubes, primary screen, cell-based, single point, plate reader; rescue of ATP level, % at 7.49 µM; C2C12 myotubes + simvastatin, ATP luminescence, 48 h; scaled: DMSO 0, geranylgeraniol control 100; hit rate 0.78% among 330,000;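 active = mean ATP rescue above about 67%, or every replicate alone reaching that limit, limit read from the data, passing the limit was not always enough; inconclusive = no clear call, values can overlap the other calls; inactive = mean under the limit and some replicate under it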;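 also: myotubes were challenged with 10 µM simvastatin during compound exposure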
MITF act: activators of MITF-driven TRPM1 promoter reporter, primary screen, cell-based, SK-MEL-5, luciferase, single point; SK-MEL-5 TRPM1-promoter luciferase, 24 h; % of positive control, neutral wells = 0; activation, % at 12.5 µM; hit rate 0.75% among 300,000;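 active = mean activation of at least 80% with every replicate also reaching 80%; inconclusive = mean reaches 80% but some replicate falls short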;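 also: 0% = neutral control wells and 100% = parthenolide positive control wells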
Wnt act: Wnt/beta-catenin pathway activators, primary screen, cell-based, plate reader, single point; Wnt/beta-catenin reporter cell assay, activator; activation, % at 9.35 µM; hit rate 1.2% among 300,000; in the data active = activation above about 30%, passing the limit was not always enough; inconclusive = no clear call, values can overlap the other calls;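 also: 0% = neutral control wells and 100% = positive control wells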
* = called active by the depositor; ? = inconclusive; nt = no result given.

SMILES | esBAF inh | Rtt109 Vps75 | Statin myotox sup | MITF act | Wnt act
Cc1nnc(N2C(=O)C(O)=C(C(=O)c3ccco3)C2c2ccc(C(C)(C)C)cc2)s1 (stereo not given) | 8 | 15 | 117* | 7 | nt
CC(=O)Nc1ccc(C(=O)COC(=O)c2c(C)noc2C)c(F)c1 | 11 | -2 | -5 | nt | 8
Cc1cc(C)cc(NC(=O)c2ccc(CSc3nnc(C)s3)cc2)c1 | 39 | 15 | 122* | 25 | -1
Nn1c(SCC(=O)N2CCN(S(=O)(=O)c3ccccc3)CC2)nnc1-c1cccs1 | -2 | 7 | 126* | -17 | nt
COc1cc(Cl)ccc1OCc1cc(C(=O)N2CCN(C3CCCCC3)CC2)no1 | 24 | nt | 5 | nt | 6
Cc1[nH]n(C(N)=S)c(=O)c1N=Nc1ccc(Br)cc1 | 35 | -2 | 2 | 41 | 40*
COc1ccc(Nc2ncc(C(=O)N3CCN(c4ccc(F)cc4)CC3)c3ccccc23)cc1 | 6 | 3 | 157* | -6 | -5
C/C(=N/O)c1cccc(N2Cc3ccccc3C2)c1 | 63* | -3 | 15 | 9 | 9
COc1ccccc1-c1ccc2c(c1)O[C@H](CN(C)S(=O)(=O)c1ccc(F)cc1)[C@H](C)CN([C@H](C)CO)S2(=O)=O | 4 | nt | -27 | nt | nt
CSCC[C@H](NC(=O)[C@@H]1Cc2ccccc2CN1)C(=O)NC1CCCCC1 | nt | 10 | nt | -1 | -2
CS(=O)(=O)N1[C@@H]2Cn3c(ccc(-c4ccc(F)cc4)c3=O)[C@H]1[C@@H](C(=O)N1CCOCC1)[C@@H]2CO | 2 | nt | -11 | nt | nt
COc1ccc(Cc2c(-c3cccc(Cl)c3)nc3ccc(Br)cn23)c(C)c1 | 51* | nt | -33 | nt | 18
CCn1c(O)c(C#N)c(C)cc1=O | nt | -2 | nt | nt | 48*
CC(=O)Nc1cccc(NC(=O)C(=O)c2cn(CC(=O)N3CCCC3)c3ccccc23)c1 | 47* | nt | -12 | nt | nt
N/C(=N\OC(=O)CCC1CCCC1)c1ccccc1 | nt | -2 | nt | 80 | 4
CN(C1CCCC1)C1CCN(C(=O)CNC(=O)/C=C/c2ccccc2)CC1 | nt | -2 | nt | 5 | nt
CC1CCCN(c2ccc(C(=O)NCc3cccs3)cn2)C1 (stereo not given) | 94* | nt | -15 | 79 | nt
CN1C(=O)c2cc(NS(=O)(=O)c3ccc(Cl)cc3)ccc2OC[C@@H]2O[C@H](CC(=O)N3CCc4ccccc4C3)CC[C@H]21 | 9 | nt | 109* | nt | nt
Cc1c(NC(=O)c2cc(-n3cnnc3)ccc2Cl)cccc1-c1nc2ccccc2s1 | 13 | -3 | -6 | 56 | nt
COc1ccc(-c2cc(C(=O)NC(C)C)no2)cc1 | nt | -10 | nt | 105* | nt
O=C(Nc1ccc(F)cc1F)c1csc(-c2cccs2)n1 | nt | 2 | nt | 45 | 35*
COc1ccc(C2NC(c3ccc(OC)c(OC)c3OC)C(C)C(=O)C2C)c(OC)c1OC (stereo not given) | 2 | 7 | 86* | -12 | -5
O=C(NCc1ccccn1)C(=O)Nc1ccccc1 | nt | 0 | nt | 49 | -4
COc1cccc(CNC(=O)C[C@@H]2CC[C@H](NC(C)=O)[C@@H](CO)O2)c1 | -2 | nt | 8 | nt | nt
C=CCNC(=O)COc1coc(CN2CCN(C(=O)c3ccco3)CC2)cc1=O | 6 | 3 | -1 | -6 | 0
SMILES | esBAF inh | Rtt109 Vps75 | Statin myotox sup | MITF act | Wnt act
CCC(=O)Nc1ccc(-c2csc(C)n2)cc1 | nt | 42 | nt | 39 | 9
Cc1ccc(N2CS(=O)(=O)/C(=C/N(C)C)C2=O)cc1 | 15 | 2 | 1 | 68 | 49*
CCCc1nnc(NC(=O)CN2C(=O)c3ccccc3C2=O)s1 | 10 | 3 | 1 | -8 | nt
Cc1noc(C)c1S(=O)(=O)Nc1ccc2c(c1)C(=O)N([C@H](C)CO)C[C@H](C)[C@@H](CN(C)S(=O)(=O)c1ccc(F)cc1)OCCCC[C@H](C)O2 | -4 | nt | nt | nt | nt
Cn1c(SCc2ccccc2)nnc1-c1ccncc1 | 3 | -4 | 11 | 3 | -2
COc1ccccc1C(=O)Nc1ccc2c(C)cc(=O)oc2c1 | 54* | -4 | -19 | 88* | 48*
CN1c2ccc(C#Cc3cccnc3)cc2[C@H]2[C@H](CCN2C(=O)c2cccnc2)[C@@H]1CO | 13 | nt | -31 | nt | nt
CC1CCCN(C(=O)CSc2nc3ccccc3o2)C1 (stereo not given) | 29 | 9 | -4 | nt | ?

Assay outcomes (PubChem)
